This note sets out measurements from PubChem BioAssay (Tox21).

The structures appear in SMILES notation. Inconclusive results are not listed. Active and inactive are the calls of the source. Calls follow the shape of the dose curve; as a rule, active = well fitted cell-killing curve with a large enough effect in the repeat runs; inconclusive = weak or mixed curves, or effect the other way; inactive = flat fitted curve, though single readings scatter.
% is scaled to controls: 0 for no effect and ±100 for the full control effect; potency is read from the fitted curve at half-maximal effect.

A short description of this assay: Nuclear factor erythroid 2-related factor 2/antioxidant responsive element (Nrf2/ARE) small molecule agonists: qHTS cell viability counter screen in human keratinocytes (AID 1919968). Also: nearly all actives have a fitted effect of over 55% in size. The settings on record: KeratinoSens HaCaT ARE cells viability, CellTiter-Fluor, 24 h; series mostly up to 92.4 µM; activity change, negative = cytotoxicity: at the top concentration. The text has this:
U.S. Tox21 Program National Center for Advancing Translational Sciences [NCATS] Division of Preclinical Innovation [DPI] U.S. Environmental Protection Agency [EPA] National Institutes of Environmental Health Sciences [NIEHS] National Toxicology Program [NTP] U.S. Food and Drug Administration [FDA] Tox21 Assay Overview: Oxidative stress has been implicated in the pathogenesis of a variety of diseases ranging from cancer to neurodegeneration. The antioxidant response element (ARE) signaling pathway plays an important role in the amelioration of oxidative stress. The KeratinoSens (Givaudan, Switzerland) is an in vitro test method which quantifies luciferase induction as a measure of activation of Keap1-Nrf2-antioxidationt/electrophile response element (ARE) dependant pathway in HaCaT human keratinocytes stably transfected with a selectable plasmid. The KeratinoSens assay is a cell-based assay with a reporter cell line to detect potential skin sensitizers by their ability to induce the Nrf2/ARE-response. The activation of the report gene under culture conditions can be detected by ONE-Glo Luciferase Assay System (Promega, Madison, WI). This cell line has been used to screen the Tox21 10K compound library to identify agonists that induce oxidative stress. The cytotoxicity of the Tox21 compound library against the KS-ARE cell line was tested in parallel by measuring the cell viability using CellTiter- Fluor assay system (Promega, Madison, WI) in the same wells.
Tox21 Assay Protocol Summary: HaCaT derived cell line KeratinoSens were dispensed at 1,500 cells/5uL/well in 1536-well white wall/solid bottom plates using a Multidrop Combi (ThermoFisher Scientific, Waltham, MA) dispenser. After the assay plates were incubated at 37 C/5% CO2 for 5 h, 23 nL of compounds dissolved in DMSO, positive controls or DMSO only was transferred to the assay plate by a pintool workstation (Kalypsys, San Diego, CA). The plates were incubated at 37 C/5% CO2 for 23 h, followed by addition of 1uL/well of CellTiter-Fluor reagent into the assay plates using a Flying Reagent Dispenser (Aurora Discovery, San Diego, CA) for cell viability readout that measures cytotoxicity. After 1 h incubation at 37 C/5% CO2 the fluorescence intensity was measured using a ViewLux (PerkinElmer, Shelton, CT) plate reader.
`Cc1ccc(N)cc1O`: the “activity change, negative = cytotoxicity” value was 6.2% (inactive).

Turning to `COC(=O)C1=C(C)NC(C)=C(C(=O)OCC(C)=O)C1c1ccccc1[N+](=O)[O-]` (stereo not given), the “activity change, negative = cytotoxicity” value was -10.5% [at 42.5 µM] (inactive).

On to `O=S1(=O)CCCC1`, for which the “activity change, negative = cytotoxicity” value is 0.39% (inactive).

On to `COP(=O)(O)OP(=O)(O)OC`, for which the “activity change, negative = cytotoxicity” value was 2.85% (inactive).

Turning to `CCOC(=O)c1ccccc1OC`, the “activity change, negative = cytotoxicity” value is 0.993% (inactive).

As to `CCCCCC=CCC=CCCCCCCCC(=O)OCC`, the “activity change, negative = cytotoxicity” value is -0.0557% [at 42.5 µM] (inactive).

In the case of `Fc1ccc(C(c2ccc(F)cc2)N2CCN(C/C=C/c3ccccc3)CC2)cc1`, the Potency was 16.8 µM (active).

For the compound `C[C@H]1[C@H]2CC[C@H]3[C@@H]4CC=C5C[C@@H](N(C)C)CC[C@]5(C)[C@H]4CC[C@]23CN1C`, the “activity change, negative = cytotoxicity” value is -19.2% [at 42.5 µM] (inactive).

As to `CC(C)C=O`, the “activity change, negative = cytotoxicity” value is 1.89% (inactive).

As to `CC(C)N(C)C`, the “activity change, negative = cytotoxicity” value was -2.05% (inactive).

With `O=C(NO)c1ccccc1`, the “activity change, negative = cytotoxicity” value is 7.72% (inactive).

As for `CCCCCCCCCCCCSC#N`, the “activity change, negative = cytotoxicity” value is 9.24% (inactive).

Regarding `CCN(Cc1ccncc1)C(=O)C(CO)c1ccccc1` (stereo not given), the “activity change, negative = cytotoxicity” value was -0.079% [at 42.5 µM] (inactive).

For `Cc1ccc(C=O)cc1C`, the “activity change, negative = cytotoxicity” value is 7.69% (inactive).

As to `Cn1ccc2cc3c(cc21)CCN3C(=O)Nc1cccnc1`, the activity change, negative = cytotoxicity is 3.31% [at 19 µM] (inactive).

As to `Cc1c[nH]c(=S)[nH]c1=O`, the “activity change, negative = cytotoxicity” value is 0.226% (inactive).

As to `c1ccc(CN(Cc2ccccc2)Cc2ccccc2)cc1`, the “activity change, negative = cytotoxicity” value is 9.45% (inactive).

For the compound `Nc1ccc2cc(S(=O)(=O)O)cc(O)c2c1N=Nc1ccccc1C(F)(F)F`, the “activity change, negative = cytotoxicity” value is -23.4% (inactive).

For the compound `O=S(c1cc(Cl)cc(Cl)c1O)c1cc(Cl)cc(Cl)c1O`, the Potency is 23.7 µM (active).

Turning to `CCOc1ccc(NC(=O)CC(C)=O)cc1`, the “activity change, negative = cytotoxicity” value was 2.31% (inactive).

Take `CC1=C(C(=O)O)N2C(=O)[C@@H](NC(=O)[C@H](N)c3ccc(O)cc3)[C@H]2SC1`: the “activity change, negative = cytotoxicity” value was 4.09% [at 42.5 µM] (inactive).

Turning to `NNc1nc(-c2ccccc2)cs1`, the “activity change, negative = cytotoxicity” value was 1.46% (inactive).

Regarding `CCCCCCCCCCCCCCCC(=O)OC/C=C(C)/C=C/C=C(C)/C=C/C1=C(C)CCCC1(C)C`, the “activity change, negative = cytotoxicity” value is -0.982% (inactive).

`CCCOC(=O)c1c(Cl)c(Cl)c(Cl)c(Cl)c1C(=O)OCCC`: the “activity change, negative = cytotoxicity” value was 8.95% (inactive).

Take `CCCCC(CC)COP(=O)(O)O` (stereo not given): the “activity change, negative = cytotoxicity” value is -14.6% (inactive).

As for `CCCCO`, the “activity change, negative = cytotoxicity” value was 2.71% (inactive).

In the case of `CCOC(=O)CC(C)C`, the “activity change, negative = cytotoxicity” value is 0.246% (inactive).

With `COc1ccc(COC=O)cc1`, the “activity change, negative = cytotoxicity” value is -0.958% (inactive).

For the compound `CN1C[C@H]2c3ccccc3Oc3ccc(Cl)cc3[C@@H]2C1`, the “activity change, negative = cytotoxicity” value was 2.14% [at 42.5 µM] (inactive).

As for `CCC/C=C(\C=O)CC`, the “activity change, negative = cytotoxicity” value is 0.54% (inactive).

Turning to `CCOC(=O)CC(=O)c1ccccc1`, the “activity change, negative = cytotoxicity” value is -6.85% (inactive).

Turning to `Clc1ccc2cc3ccccc3cc2c1`, the “activity change, negative = cytotoxicity” value was -0.618% (inactive).

On to `Nc1ncn([C@H]2C[C@H](O)[C@@H](CO)O2)c(=O)n1`, for which the “activity change, negative = cytotoxicity” value was -2.58% [at 42.5 µM] (inactive).

On to `CCCCOc1ccc(CC(=O)NO)cc1`, for which the “activity change, negative = cytotoxicity” value is 2.15% [at 42.5 µM] (inactive).

Regarding `Cc1nccn1-c1ccc(Sc2cccc(C3(C(N)=O)CCOCC3)c2)cc1`, the “activity change, negative = cytotoxicity” value is -0.948% (inactive).

`CCC(C)(C)C1CCC(O)CC1` (stereo not given): the “activity change, negative = cytotoxicity” value was 1.84% (inactive).

On to `CC(=O)OCC(=O)[C@@]1(O)[C@H](OC(C)=O)C[C@H]2[C@@H]3CCC4=CC(=O)C=C[C@]4(C)[C@@]3(F)[C@@H](O)C[C@@]21C`, for which the “activity change, negative = cytotoxicity” value was 0.595% [at 42.5 µM] (inactive).

Take `CN(C)C(=O)Oc1cccc([N+](C)(C)C)c1`: the “activity change, negative = cytotoxicity” value was -2.91% [at 42.5 µM] (inactive).

As to `CCOc1ccccc1OCC1CNCCO1` (stereo not given), the “activity change, negative = cytotoxicity” value was -11.2% [at 42.5 µM] (inactive).

As to `CCCCC1C(=O)N(c2ccccc2)N(c2ccc(O)cc2)C1=O` (stereo not given), the Potency was 21.1 µM (active).
